The target in assay [1] is Beta-2 adrenergic receptor (Homo sapiens) (UniProt P07550). As to the kind of experiment: qHTS validation assay of beta-arrestin-biased ligands of beta2-adrenergic receptor (AID 485366). Further: 0% is about no effect. The essentials:
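Agonist activity is measured as luciferase luminescence downstream of beta-arrestin recruitment to recombinant beta2-AR in Tango cells. Exposure lasts 18 hr at 37 degrees C, and curves are categorized by r2, response size and activity.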
For orientation: In qHTS, concentration-response curves come from the screen itself.

For assay [2], the target named is ATP-dependent 6-phosphofructokinase (Trypanosoma brucei brucei) (UniProt O15648). As to the kind of experiment: qHTS Validation Assay to Find Inhibitors of T. brucei phosphofructokinase (AID 485368). The essentials:
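Inhibition derived from concentration-response curves of luminescence, ranked by r2, response size and curve class; the underlying reaction used 1.25 nM PFK, 0.1 mM ATP and 0.5 mM F6P, 45 min, room temperature.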

Assay [3] is described as follows: Quantitative high throughput screen for delayed death inhibitors of the malarial parasite plastid, 48 hour incubation (AID 488752). Further: on the % scale 0 is the no-effect control and ±100 the full control effect; nearly all actives have a fitted effect of over 65% in size. The essentials:
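Cultures: infected erythrocytes at final 2% hematocrit and 0.1% parasitemia in Albumax-supplemented RPMI. Parasites express integrated firefly luciferase. Incubation with compound lasts 48 h before luminescent detection of remaining reporter activity.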

Assay [4] concerns the target Thioredoxin reductase 1, cytoplasmic (Rattus norvegicus) (UniProt O89049). As to the kind of experiment: qHTS Assay for Substrates of Mammalian Selenoprotein Thioredoxin Reductase 1 (TrxR1) (AID 488772).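 Further: series mostly up to about 57 µM; 0% is about no effect; a drop in NADPH fluorescence below the no-compound background marks a TrxR1 substrate.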 The essentials:
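In this dual-purpose format, potential substrates are identified from the first fluorescence read after selenite addition, not from the 8-minute delta. Rat enzyme is preincubated with NADPH and then with compound at ~22 deg C.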

For assay [5] the target is unchanged. As to the kind of experiment: qHTS Assay for Inhibitors of Mammalian Selenoprotein Thioredoxin Reductase 1 (TrxR1) (AID 488773).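 Further: drop in NADPH fluorescence over an 8 min run after selenite addition; series mostly up to about 57 µM; on the % scale 0 is the no-effect control and ±100 the full control effect; nearly all actives have a fitted effect of over 40% in size.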 To be noted: Potency: inhibition. The essentials: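 Inhibition is scored from the loss of NADPH fluorescence between first and last reads of an 8-min kinetic run. Selenite (400 uM) was the substrate, added after 15 min compound preincubation at room temperature.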

Assay [6] concerns the target M-phase phosphoprotein 8 (Homo sapiens) (UniProt Q99549). As to the kind of experiment: qHTS Validation Assay for Inhibitors for MPP8 Chromodomain Interactions with Methylated Histone Tails (AID 488949). Further: nearly all actives have a fitted effect of over 55% in size. Further: potency means the concentration at half of the fitted maximal effect. The essentials:
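MPP8 (50 nM) was preincubated with biotinylated H3(1-18)K9me3 peptide (50 nM) in PBS pH 7.4, 0.01% Tween-20 for 30 min at room temperature, then with compounds for 30 min; binding was detected by AlphaScreen.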

For assay [7], the target named is Chromobox protein homolog 1 (Homo sapiens) (UniProt P83916). As to the kind of experiment: qHTS Validation Assay for Inhibitors of HP1-beta Chromodomain Interactions with Methylated Histone Tails (AID 488953). Further: nearly all actives have a fitted effect of over 50% in size. Further: potency means the concentration at half of the fitted maximal effect. The essentials: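 Compounds pinned into a preassembled complex of HP1-beta and trimethyl-K9 histone H3(1-18) biotin peptide (50 nM each; PBS pH 7.4, 0.01% Tween-20). After 30 min, bead-based AlphaScreen detection followed.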
Chain of Chromobox protein homolog 1 (Homo sapiens) (P83916 whole entry, looked up): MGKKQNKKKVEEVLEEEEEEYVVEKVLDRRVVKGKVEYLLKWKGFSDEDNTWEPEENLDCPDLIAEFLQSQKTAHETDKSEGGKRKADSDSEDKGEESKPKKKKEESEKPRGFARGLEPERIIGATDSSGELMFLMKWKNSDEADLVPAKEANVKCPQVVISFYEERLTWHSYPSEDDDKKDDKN

The target in assay [8] is Methanococcus maripaludis chaperonin (MmCpn) (UniProt Q6LX38). As to the kind of experiment: High-Throughput Screening for Modulators of Cytosolic Chaperonin Activity: MmCpn Primary Screen (AID 488978).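 Further: 50 nM MmCpn enzyme hydrolysing 30 µM ATP at 37 °C; 0% is about no effect.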 The essentials:
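MmCpn (50 nM final) was preincubated with compound 5 min at RT, then 30 uM ATP (final) was added and the reaction ran 10 min at 37C. ADP produced was detected by Transcreener HTRF (ex 320 nm; em 590/665 nm).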

Assay [9] addresses D(1A) dopamine receptor (Homo sapiens) (UniProt P21728). As to the kind of experiment: HTS Assay for Allosteric Agonists of the Human D1 Dopamine Receptor: Primary Screen for Potentiators (AID 488982). Further: 0% is about no effect. The essentials:
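Tetracycline-induced HEK293 Trex D1 cells with forced coupling to calcium, loaded with no-wash calcium dye; kinetic fluorescence read 180 s after compound addition for agonism, then a further 180 s after an EC20 dopamine challenge for potentiation.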

For assay [10] the target is unchanged. As to the kind of experiment: HTS Assay for Allosteric Agonists of the Human D1 Dopamine Receptor: Primary Screen for Antagonists (AID 488983).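 Further: calcium flux response to an EC80 dopamine challenge measured with no-wash dye; nearly all actives have a fitted effect of over 65% in size.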 Further: potency means the concentration at half of the fitted maximal effect. The essentials:
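In this primary screen, compounds are applied to calcium-dye-loaded HEK293 T-REx cells with force-coupled D1 expression induced overnight at 30 C. An EC80 of dopamine follows the 180 s compound phase, and calcium is monitored for a further 180 s.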

Assay [11] can be described thus: Validation screen for small molecules that induce genotoxicity in human embryonic kidney (HEK293T) cells expressing luciferase-tagged ELG1 (AID 493106). Further: 0% is about no effect. The essentials: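 In this validation screen, increased ELG1-luciferase signal flags compounds causing genetic stress. HEK293T reporter cells are treated 16 hr (37 °C, 5% CO2), developed with ONE-Glo for 30 min at room temperature, and imaged on a CCD-based reader.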

The target of assay [12] is ATPase family AAA domain-containing protein 5 (Homo sapiens) (UniProt Q96QE3). As to the kind of experiment: Validation screen for small molecules that inhibit ELG1-dependent DNA repair in human embryonic kidney (HEK293T) cells expressing luciferase-tagged ELG1 (AID 493107).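 Further: cells co-treated with the DNA-damaging agent 5-fluorouridine alongside compound; series mostly up to about 46 µM; on the % scale 0 is the no-effect control and ±100 the full control effect; inhibitors lower the ELG1-luciferase luminescence signal; nearly all actives have a fitted effect of over 70% in size.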 The essentials: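 Compounds reducing 5-fluorouridine-driven ELG1-luciferase signal in HEK293T cells were scored; exposure lasted 16 hr at 37 °C with luminescence detected via ONE-Glo.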
Chain of ATPase family AAA domain-containing protein 5 (Homo sapiens) (Q96QE3 whole entry, looked up, the tested form may be a part): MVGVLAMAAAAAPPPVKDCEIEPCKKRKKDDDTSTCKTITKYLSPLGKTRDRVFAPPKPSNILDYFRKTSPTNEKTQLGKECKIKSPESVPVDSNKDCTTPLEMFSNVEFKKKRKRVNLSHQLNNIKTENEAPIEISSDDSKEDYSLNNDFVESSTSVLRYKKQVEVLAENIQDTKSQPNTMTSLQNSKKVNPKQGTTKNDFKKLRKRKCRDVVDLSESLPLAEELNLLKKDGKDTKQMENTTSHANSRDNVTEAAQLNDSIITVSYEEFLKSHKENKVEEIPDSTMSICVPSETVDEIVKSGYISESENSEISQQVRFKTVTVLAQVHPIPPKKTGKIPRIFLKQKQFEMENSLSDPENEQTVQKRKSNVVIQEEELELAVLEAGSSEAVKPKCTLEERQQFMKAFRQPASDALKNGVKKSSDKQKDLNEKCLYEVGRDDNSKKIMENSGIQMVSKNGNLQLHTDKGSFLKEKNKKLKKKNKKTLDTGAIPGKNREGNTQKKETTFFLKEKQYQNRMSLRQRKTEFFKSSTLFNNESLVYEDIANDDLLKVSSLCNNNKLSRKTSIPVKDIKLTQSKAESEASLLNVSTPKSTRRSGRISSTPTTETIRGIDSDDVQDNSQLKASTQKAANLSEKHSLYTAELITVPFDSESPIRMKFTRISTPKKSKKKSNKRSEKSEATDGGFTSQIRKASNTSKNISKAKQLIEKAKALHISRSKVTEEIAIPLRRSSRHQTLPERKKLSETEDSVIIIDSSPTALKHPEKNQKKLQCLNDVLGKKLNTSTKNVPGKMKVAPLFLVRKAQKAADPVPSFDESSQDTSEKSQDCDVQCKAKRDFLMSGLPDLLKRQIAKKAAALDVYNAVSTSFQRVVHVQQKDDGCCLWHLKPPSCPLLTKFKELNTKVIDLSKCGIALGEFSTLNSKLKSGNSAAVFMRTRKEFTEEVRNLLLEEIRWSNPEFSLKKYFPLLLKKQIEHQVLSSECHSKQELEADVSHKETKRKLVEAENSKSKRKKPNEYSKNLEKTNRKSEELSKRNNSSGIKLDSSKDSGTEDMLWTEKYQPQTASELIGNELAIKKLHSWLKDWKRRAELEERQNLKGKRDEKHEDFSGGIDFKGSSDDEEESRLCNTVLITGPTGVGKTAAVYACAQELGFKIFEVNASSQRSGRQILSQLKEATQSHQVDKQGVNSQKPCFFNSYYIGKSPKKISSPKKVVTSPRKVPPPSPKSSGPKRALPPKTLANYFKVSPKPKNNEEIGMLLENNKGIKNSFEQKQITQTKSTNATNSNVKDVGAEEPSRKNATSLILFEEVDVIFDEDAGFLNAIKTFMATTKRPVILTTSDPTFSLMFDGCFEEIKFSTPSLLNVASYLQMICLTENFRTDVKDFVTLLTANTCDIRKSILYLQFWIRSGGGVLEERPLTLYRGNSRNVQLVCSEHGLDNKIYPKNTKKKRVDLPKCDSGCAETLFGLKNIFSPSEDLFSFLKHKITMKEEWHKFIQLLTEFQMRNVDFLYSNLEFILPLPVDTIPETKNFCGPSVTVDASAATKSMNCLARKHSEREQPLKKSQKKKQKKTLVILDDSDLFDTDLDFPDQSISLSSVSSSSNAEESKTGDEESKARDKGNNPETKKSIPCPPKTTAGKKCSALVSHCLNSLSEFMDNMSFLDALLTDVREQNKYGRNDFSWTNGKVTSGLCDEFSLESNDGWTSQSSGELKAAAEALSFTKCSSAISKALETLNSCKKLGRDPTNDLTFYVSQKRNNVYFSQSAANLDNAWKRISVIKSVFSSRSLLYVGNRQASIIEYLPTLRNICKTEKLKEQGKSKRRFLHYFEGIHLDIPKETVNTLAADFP

Assay [13] concerns the target Thyrotropin-releasing hormone receptor (Homo sapiens) (UniProt P34981). As to the kind of experiment: qHTS for Small Molecule Agonists and Allosteric Enhancers of Human TRH Receptor: Validation Screen for Agonists (AID 493127;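 active means calcium activation more than 3 SD above the typical response in the agonist read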;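 further: intracellular calcium rise by fluo-8 fluorescence before TRH EC20 addition; 0% is about no effect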). To be noted: TRH receptor agonist cell assay; at 2 µM; stronger effect = higher value. The essentials: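 Kinetic fluorescence assay of agonist-induced calcium release: overnight-plated TRHR cells, room-temperature fluo-8 loading, baseline then compound addition with per-second reads.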

Assay [14] concerns the target Flap endonuclease 1 (Homo sapiens) (UniProt P39748). As to the kind of experiment: qHTS Validation Assay for the Inhibitors of Human Flap endonuclease 1 (FEN1) (AID 488816). Further: on the % scale 0 is the no-effect control and ±100 the full control effect. The essentials: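 Enzyme reagent 10 nM; cpds pinned; 15 min RT preinc.; substrate 50 nM final; reads t=0 and 15 min; no-enzyme buffer wells as neg. control; normalized data, 4-parameter Hill fit.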

Assay [15] addresses Thyrotropin receptor (Homo sapiens) (UniProt P16473). As to the kind of experiment: qHTS Assay for Antagonists of the Thyroid Stimulating Hormone Receptor (AID 488980). Further: series mostly up to about 58 µM; 0% is about no effect. The essentials:
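HEK293 cells transfected with human TSHR, suspended in HEPES-buffered HBSS with 70 uM RO 20-1724, were treated with compounds plus TSH at EC80 (4 nM final). cAMP was measured by competitive HTRF (cryptate anti-cAMP antibody, cAMP-d2 acceptor).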

A short description of assay [16]: Nrf2 qHTS screen for inhibitors: Validation (AID 493153; active means well fitted inhibition curve with a large enough effect in the main read-out, with a control signal flat, not every such curve was filed as active). To be noted: Potency: luciferase luminescence; viability change: measured here: cytotoxicity max response. The essentials: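 In this counterscreened reporter format, each well gives two signals: CellTiter-Fluor fluorescence for cytotoxicity and ARE-luciferase luminescence for Nrf2 function. A549 ARE_Fluc cells in 5% FBS OPTI-MEM were exposed to compound titrations for 18-24 h.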

Assay [17] can be described thus: qHTS for Inhibitors of Cell Surface uPA Generation: Validation Assay (AID 493164).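 Further: RAW 264.7 macrophage cells exposed to compound for 18 h; 0% is about no effect.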 The essentials:
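Compounds are titrated over seven points (2.45 nM–38.3 uM final) onto pre-plated RAW 264.7 cells and incubated for 18 h. Retained intracellular ATP, measured with ATP-Lite, indicates blocked lethal factor entry.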

Assay [18] concerns the target ATP-dependent 6-phosphofructokinase (Trypanosoma brucei brucei) (UniProt O15648). As to the kind of experiment: qHTS Assay to Find Inhibitors of T. brucei phosphofructokinase: hit validation (AID 492961).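 Further: luminescence reports ADP formed as PFK phosphorylates fructose-6-phosphate with ATP; series mostly up to about 51 µM; on the % scale 0 is the no-effect control and ±100 the full control effect.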 The essentials:
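Inhibition of parasite PFK is measured as reduced ADP formation, quantified via luciferase after ATP depletion. Assay used 0.1 mM ATP, 0.5 mM F6P, 1.25 nM enzyme, 45 min incubation.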

Each structure is given as a SMILES string. “And” between values parts separate entries of the source, which are not always exact repeats. Identical values can stand only once. Results filed as inconclusive are left out. The source made the active and inactive calls. Unless noted, the call rests on the fitted dose curve; in most records, active means well fitted curve in the direction sought with a large enough effect; inconclusive means small, poorly fitted or top-dose-only effect, or another doubt; inactive means no such curve, though single readings can be large; an effect the other way counts as inactive or inconclusive.

Chain of Thioredoxin reductase 1, cytoplasmic (Rattus norvegicus) (O89049 whole entry, looked up): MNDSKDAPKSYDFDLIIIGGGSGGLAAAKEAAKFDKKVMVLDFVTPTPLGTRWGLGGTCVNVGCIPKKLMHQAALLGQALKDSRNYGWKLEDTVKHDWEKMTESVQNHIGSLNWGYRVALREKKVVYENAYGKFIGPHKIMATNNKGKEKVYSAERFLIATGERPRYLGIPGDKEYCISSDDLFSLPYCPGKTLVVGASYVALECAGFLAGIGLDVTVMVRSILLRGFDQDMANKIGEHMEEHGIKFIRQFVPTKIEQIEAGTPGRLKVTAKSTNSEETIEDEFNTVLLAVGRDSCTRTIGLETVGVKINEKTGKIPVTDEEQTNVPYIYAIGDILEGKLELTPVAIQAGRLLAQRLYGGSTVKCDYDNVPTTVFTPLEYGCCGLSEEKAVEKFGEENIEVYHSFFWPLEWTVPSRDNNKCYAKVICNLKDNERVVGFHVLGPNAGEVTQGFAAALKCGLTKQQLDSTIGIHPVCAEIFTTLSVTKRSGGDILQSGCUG
Chain of Thyrotropin-releasing hormone receptor (Homo sapiens) (P34981 whole entry, looked up): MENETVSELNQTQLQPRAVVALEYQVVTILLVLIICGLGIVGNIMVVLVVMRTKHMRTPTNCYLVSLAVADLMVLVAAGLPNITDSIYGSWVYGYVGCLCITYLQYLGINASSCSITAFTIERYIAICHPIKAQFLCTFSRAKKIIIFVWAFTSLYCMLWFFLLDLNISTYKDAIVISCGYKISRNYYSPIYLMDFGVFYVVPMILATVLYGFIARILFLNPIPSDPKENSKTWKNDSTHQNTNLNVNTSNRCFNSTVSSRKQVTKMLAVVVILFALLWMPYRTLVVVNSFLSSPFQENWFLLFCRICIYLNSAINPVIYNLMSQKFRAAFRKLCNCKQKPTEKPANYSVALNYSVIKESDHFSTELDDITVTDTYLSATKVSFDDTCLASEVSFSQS
Chain of Flap endonuclease 1 (Homo sapiens) (P39748 whole entry, looked up): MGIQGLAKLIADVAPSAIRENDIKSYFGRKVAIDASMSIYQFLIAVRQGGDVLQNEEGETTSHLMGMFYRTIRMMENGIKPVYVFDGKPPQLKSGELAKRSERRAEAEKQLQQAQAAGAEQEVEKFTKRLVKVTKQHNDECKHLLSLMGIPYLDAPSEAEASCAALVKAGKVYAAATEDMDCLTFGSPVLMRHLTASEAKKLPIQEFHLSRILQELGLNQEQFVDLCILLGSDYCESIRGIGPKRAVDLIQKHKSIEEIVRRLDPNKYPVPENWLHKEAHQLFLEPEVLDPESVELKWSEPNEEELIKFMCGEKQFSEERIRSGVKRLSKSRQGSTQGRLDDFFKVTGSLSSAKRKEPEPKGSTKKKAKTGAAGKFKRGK
Chain of Methanococcus maripaludis chaperonin (MmCpn) (Q6LX38 1-543): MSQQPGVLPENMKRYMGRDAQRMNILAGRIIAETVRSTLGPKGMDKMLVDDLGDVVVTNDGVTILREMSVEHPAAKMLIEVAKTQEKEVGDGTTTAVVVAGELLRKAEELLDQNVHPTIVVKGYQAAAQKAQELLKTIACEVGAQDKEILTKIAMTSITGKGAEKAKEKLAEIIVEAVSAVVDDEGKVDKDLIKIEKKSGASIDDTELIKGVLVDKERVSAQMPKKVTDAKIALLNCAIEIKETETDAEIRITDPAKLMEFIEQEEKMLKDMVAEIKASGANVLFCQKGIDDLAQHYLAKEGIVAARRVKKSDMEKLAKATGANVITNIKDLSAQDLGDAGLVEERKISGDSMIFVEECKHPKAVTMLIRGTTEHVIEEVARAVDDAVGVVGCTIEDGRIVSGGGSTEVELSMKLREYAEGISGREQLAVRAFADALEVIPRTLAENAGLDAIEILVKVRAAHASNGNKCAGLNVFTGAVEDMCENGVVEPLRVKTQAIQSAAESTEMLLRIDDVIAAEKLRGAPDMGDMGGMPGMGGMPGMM
Chain of ATP-dependent 6-phosphofructokinase (Trypanosoma brucei brucei) (O15648 whole entry, looked up): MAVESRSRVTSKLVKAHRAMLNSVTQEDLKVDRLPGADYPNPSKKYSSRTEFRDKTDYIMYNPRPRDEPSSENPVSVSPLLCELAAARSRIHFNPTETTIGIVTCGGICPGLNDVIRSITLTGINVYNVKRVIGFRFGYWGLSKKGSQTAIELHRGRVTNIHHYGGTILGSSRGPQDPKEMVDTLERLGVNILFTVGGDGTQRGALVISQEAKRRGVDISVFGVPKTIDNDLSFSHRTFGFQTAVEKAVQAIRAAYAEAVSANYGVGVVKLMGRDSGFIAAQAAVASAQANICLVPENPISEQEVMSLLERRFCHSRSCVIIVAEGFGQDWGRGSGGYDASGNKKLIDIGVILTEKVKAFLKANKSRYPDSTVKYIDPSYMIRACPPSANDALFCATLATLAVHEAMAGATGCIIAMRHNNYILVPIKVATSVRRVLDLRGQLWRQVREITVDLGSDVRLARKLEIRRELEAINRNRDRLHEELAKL
Chain of D(1A) dopamine receptor (Homo sapiens) (P21728 whole entry, looked up): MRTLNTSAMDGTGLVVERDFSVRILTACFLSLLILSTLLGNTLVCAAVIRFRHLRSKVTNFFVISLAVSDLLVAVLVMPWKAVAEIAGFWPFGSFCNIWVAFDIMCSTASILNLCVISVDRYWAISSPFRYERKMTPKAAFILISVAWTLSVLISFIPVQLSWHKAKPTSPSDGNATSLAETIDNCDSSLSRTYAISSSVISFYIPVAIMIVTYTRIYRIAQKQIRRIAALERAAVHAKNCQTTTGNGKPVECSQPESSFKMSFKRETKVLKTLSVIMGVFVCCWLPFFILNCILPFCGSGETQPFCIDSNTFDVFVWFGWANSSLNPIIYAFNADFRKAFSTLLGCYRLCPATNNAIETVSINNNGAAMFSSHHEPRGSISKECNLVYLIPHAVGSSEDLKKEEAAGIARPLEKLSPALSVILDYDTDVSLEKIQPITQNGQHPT

As for `NC(=O)c1ncn([C@@H]2O[C@H](CO)[C@@H](O)[C@H]2O)n1`, the call in assay [1], in [4], in assay [9] and in assay [12] was inactive. In addition, the Potency entry in assay [2], in [3], in [5], in assay [6], in assay [7] and in assay [8] was “inactive” each time. Further, the Potency result in [10] and in assay [11] was “inactive” in each case. The activation in [13] was 0.875% (inactive).

On to `CN(C)CCCN1c2ccccc2Sc2ccc(Cl)cc21`, for which the compound was called inactive in assay [1], in assay [4], in [15] and in assay [17]. In addition, the Potency entry in assay [2], in [5], in assay [14], in assay [8], in assay [11] and in assay [16] was “inactive” each time. The Potency in assay [6] was 35.5 µM (active). For the same compound, the activation in assay [13] was 11.5% (inactive). Further, the viability change in [16] came to 4.06%.

With `CC(C)(C)c1onc(OCP(=O)(O)O)c1CC(N)C(=O)O` (stereo not given), the compound was classed as inactive in assay [1], in assay [4], in [15], in assay [9], in [12] and in [17]. Also, the Potency entry in assay [2], in assay [3], in assay [5], in assay [14], in assay [6] and in [7] was “inactive” throughout. Moreover, the Potency entry in [8], in [10], in [11] and in [16] was “inactive” in each case. Also, the activation in assay [13] was 1% (inactive). For the same compound, the viability change in assay [16] was 4.09% and -1.93%.

`C#CCN(C)Cc1ccccc1`: the compound was called inactive in [1], in assay [4], in assay [15], in [9], in assay [12] and in assay [17]. Besides, the Potency entry in assay [3], in assay [5], in assay [14], in assay [6], in assay [7] and in assay [8] was “inactive” each time. Further, the Potency result in assay [10], in assay [11] and in assay [16] was “inactive” throughout. Besides, in [13], the activation was 0.562% (inactive). The viability change in assay [16] amounted to 1.01%.

With `CN1CCN(C2Cc3ccccc3Sc3ccc(Cl)cc32)CC1` (stereo not given), the result in [1], in assay [4], in [15], in assay [9] and in [17] was inactive. The Potency entry in [2], in assay [3], in assay [5], in assay [14], in assay [6] and in assay [8] was “inactive” each time. Moreover, the Potency result in [18], in assay [11] and in [16] was “inactive” throughout. For the same compound, the Potency in [7] is 14.1 µM (active); in assay [10] it was 0.199 µM (active). In addition, the activation in [13] was 0.75% (inactive). The viability change in assay [16] was -10.9%.

For `CC1=C(CC(=O)O)c2cc(F)ccc2/C1=C\c1ccc(S(C)(=O)=O)cc1`, the result in [1], in assay [4], in [9] and in [17] was inactive. The Potency entry in assay [2], in [3], in [5], in [14], in [6] and in assay [8] was “inactive” in each case. The Potency result in assay [10], in assay [11] and in assay [16] was “inactive” in each case. Besides, the Potency in assay [7] is 0.006 µM (active). The activation in [13] was 0% (inactive). Also, in assay [16], the viability change is -17.2%.

Values taken from PubChem BioAssay (NCATS).
